Data from PubChem BioAssay (NCATS).
Results filed as inconclusive are left out. Where a call stands in place of a potency, no number is given. The source made the active and inactive calls. The call rests on the fitted dose curve; in most records, active means well fitted curve in the direction sought with a large enough effect; inconclusive means small, poorly fitted or top-dose-only effect, or another doubt; inactive means no such curve, though single readings can be large or run the other way. Numbered stars: 1 amine (or outer) side, 2 acyl side, 3 side chain; on linkers, the order of the positions; unused ones are H or OH. Bridge positions count the residues as written; N and C are the ends. Square brackets hold non-standard residues; d marks the D form. Peptide text beside a SMILES is read from it. ξ: configuration not given here. Phe(3R-OH) = O=C([C@@H](N[*:1])[C@H](O[*:3])c1ccccc1)[*:2]; NMeTrp(4-OMe) = CN[C@@H](Cc1c[nH]c2cccc(OC)c12)C(=O)O; ξThr(3R)(O-yl) = C[C@@H](O[*:3])C(N[*:1])C(=O)[*:2]; NMeThr(3ξ) = CN[C@H](C(=O)O)C(C)O; NMeL = CN[C@@H](CC(C)C)C(=O)O; NMeV = CN[C@H](C(=O)O)C(C)C; ξIle = CC[C@H](C)C(N)C(=O)O; ξV = CC(C)C(N)C(=O)O

assay: HPAF-II 18hr Apoptosis Induction qHTS against the NCATS CANVASS Library (AID 1347360); details: HPAF-II caspase-3/7 luminescence; series mostly up to 46.1 µM
Source text: Natural products and their derivatives continue to be wellsprings of nascent therapeutic potential. However, many laboratories have limited resources for biological evaluation, leaving their previously isolated or synthesized compounds largely or completely untested. To address this issue, the Canvass library of natural products was assembled (https://tripod.nih.gov/canvass), in collaboration with academic and industry researchers, for quantitative high-throughput screening (qHTS) across a diverse set of cell-based and biochemical assays. The pure (>85% purity by liquid chromatography/mass spectrometry [LC/MS]) Canvass library of 346 natural products were submitted by 45 academic laboratories and companies around the world. We collected pure natural products to circumvent deconvolution and structure elucidation due to time and resource limitations. The library was formatted into 1536-well plates and evaluated in 50 qHTS (in an 11-pnt concentration series) bioassays with broad scope of disease-relevant mechanisms. The resulting data set from 50 different assays was then systematically analyzed to identify overall trends and specific natural products with interesting biological activities. Reported herein are the results of each individual qHTS and their corresponding assay protocol. The Caspase-Glo (R) (Promega) is a homogeneous, luminescent assay that measures caspase activity. The detection substrate contains tetrapeptide sequence DEVD in an "add-mix-measure" format. The reagent generates a luminescent signal produced by a thermostable luciferase. The luminescence is proportional to the amount of caspase activity in the assay reaction. National Center for Advancing Translational Sciences (NCATS), Rockville, MD National Institute of Health (NIH), Bethesda, Maryland
Cancer Cell Apoptosis Assay 1. In a 1536 well, white solid bottom tissue culture plates (Corning 7494), HPAF-II cancer cells in DMEM + 10% FBS + 1% P/S media were dispensed in each well at a final concentration of 500 cells / well (5uL volume) using the Multidrop Combi (Thermo Fisher Scientific) dispenser. 2. Compounds were pin transferred (~23nL volume) via Wako Pin-tool (Wako Automation, Richmond VA) equipped with a 1536 pin head. The assay plates were treated with compounds in a concentration series with a final concentration range of 0.17nM to 103uM. 3. Doxorubicin was used as a control in a 16pnt titration (1mM; 1:2 dilution; 16-points; n = 2; column 3, rows 1 - 32) and was pin transferred via Wako Pin-tool equipped with a 1536 pin head. The final concentration range of doxorubicin is 0.1nM - 4uM. 4. The assay plates were incubated for 18 hours at 37 degrees C/5% CO2/95% Rh. 5. 3uL Caspase-Glo 3/7 (R) (Promega) detection reagent was then added to the assay plates (columns 2 - 48, rows 1 - 32) and incubated at room temperature, covered from light, for 15 min. 6. Luminescence signal was acquired via the ViewLux plate reader (PerkinElmer) using a clear filter, 20 second exposure and 2x binning settings.

**Q.** With CC(=O)NC[C@@H]1O[C@H](CC/C=C(C)/C(C)=C/C=O)[C@H](C)C[C@H]1O as the compound, how does the Potency read?
**A.** inactive

**Q.** For C1=C2CCCN[C@@H]2[C@@H]2CCN3CCCC[C@@H]3[C@H](C1)C2, which Potency is on record?
**A.** inactive

**Q.** Which Potency does the source give for CN1C(=O)C2C(N=CN2C)N(C)C1=O (stereo not given) here?
**A.** inactive

**Q.** For C[C@@H]1O[C@H](c2c(O)cc(O)c3c(=O)cc(-c4ccc(O)cc4)oc23)[C@H](O)[C@H](O)[C@H]1O, which Potency is on record?
**A.** inactive

**Q.** Which Potency does the source give for C=C1[C@H]2CC[C@@]3(C=CC(=O)[C@@](C)(CCC(=O)Nc4c(O)ccc(C(=O)O)c4O)C3C2)[C@H]1O (stereo not given in full) here?
**A.** inactive

**Q.** With CC(=O)[C@@H]1[C@@H](O)C[C@H]2[C@]3(C)CC[C@H]4C(C)(C)CCC[C@]4(CO)[C@H]3C[C@H]3OC(=O)[C@@H]1[C@@]32C as the compound, how does the Potency read?
**A.** inactive

**Q.** For COc1ccc(/C=C2\COc3cc(O)ccc3C2=O)cc1, which Potency is on record?
**A.** inactive

**Q.** With COc1ccc2cc(NC(=O)C3=NO[C@H]4[C@H](O)C=C[C@@H](Cl)[C@@]4(O)C3)c(=O)oc2c1OC as the compound, how does the Potency read?
**A.** inactive

**Q.** For CCC1=C2CCCN3C(=O)O[C@H]([C@H]1OC(C)=O)[C@H]23, which Potency is on record?
**A.** inactive

**Q.** With CN1CC[C@]2(c3cccc4c3N[C@@H]3N(C)CC[C@]43[C@@]34CCN(C)[C@@H]3Nc3c([C@]56CCN(C)[C@H]5Nc5ccccc56)cccc34)c3ccccc3N[C@H]12 as the compound, how does the Potency read?
**A.** inactive

**Q.** Which Potency does the source give for CC[C@H](C)C(NC(=O)[C@@H](NC)C(C)C)C(=O)NC1C(=O)N(C)[C@@H](C(C)O)C(=O)N[C@@H](C(C)C)C(=O)N(C)[C@@H](CC(C)C)C(=O)NC(C(C)C)C(=O)N(C)[C@@H](C(C)C)C(=O)N(C)[C@@H](Cc2c[nH]c3cccc(OC)c23)C(=O)N[C@@H](C(C)C)C(=O)N[C@@H]([C@H](O)c2ccccc2)C(=O)N[C@@H](C(C)C)C(=O)O[C@@H]1C (stereo partly drawn) (H-[NMeV][ξIle][ξThr(3R)(O-yl)][NMeThr(3ξ)]V[NMeL][ξV][NMeV][NMeTrp(4-OMe)]V[Phe(3R-OH)]V; ester 3-C) here?
**A.** inactive

**Q.** With COc1c(O)cc2oc(-c3ccccc3)cc(=O)c2c1O as the compound, how does the Potency read?
**A.** inactive

**Q.** With COC1C(O)C(OC(N)=O)C(Oc2ccc3c(O)c(NC(=O)c4ccc(O)c(CC=C(C)C)c4)c(=O)oc3c2C)OC1(C)C (stereo not given) as the compound, how does the Potency read?
**A.** inactive

**Q.** Which Potency does the source give for CC1=CC[C@@]2(C[C@@H]1O)[C@@H](C(=O)O)CC[C@H]2C(C)C here?
**A.** inactive

**Q.** With C[C@H]1C[C@@H]([C@@H]2CC[C@]34O[C@H](CC[C@@]35C[C@H](C)C(=O)O5)CN24)OC1=O as the compound, how does the Potency read?
**A.** inactive

**Q.** For CC1C(=O)C23CCC1C[C@]21O[C@@H]2C(C)(C)C=CC(=O)[C@@]23COC1=O (stereo not given in full), which Potency is on record?
**A.** inactive

**Q.** For C=C1C(=O)O[C@H]2[C@H]1CC/C(CO)=C\CC[C@@]1(C)O[C@@H]21, which Potency is on record?
**A.** inactive

**Q.** Which Potency does the source give for C/C=C1/CC[C@@H]2c3[nH]c4ccccc4c3CCN2C1 here?
**A.** inactive

**Q.** For CC1(C)CCC[C@]2(C)[C@@H]1CC[C@@]13C[C@@H](CC[C@H]12)C(C)(O)C3 (stereo not given in full), which Potency is on record?
**A.** inactive

**Q.** For C[C@@H](O)[C@H]1OC(=O)C=C2[C@]3(C)[C@H]4[C@H](OC(=O)[C@@]4(C)[C@@H](O)[C@H]4O[C@H]43)[C@H]3O[C@@]231, which Potency is on record?
**A.** inactive

**Q.** For CCC[C@@H](C)/C=C(\C)[C@H](O)[C@H](C)/C=C/CC[C@@H](O)[C@H](C)[C@H](O)[C@H](C)[C@H](O)[C@H](C)[C@H]1O[C@H]([C@H](C)C(=O)O)CC[C@@H]1C, which Potency is on record?
**A.** inactive

**Q.** With COc1cc(O)c2c3c(c(O)cc(C)c13)C(=O)OC2 as the compound, how does the Potency read?
**A.** inactive

**Q.** For O=C(O)[C@@]12CO[C@@]3(O)C4CCN(CC[C@H]31)[C@H]4c1c2[nH]c2ccccc12, which Potency is on record?
**A.** inactive

**Q.** Which Potency does the source give for CC(C)=CCC/C(C)=C/Cc1c(O)c(CC=C(C)C)c(O)c2c(=O)c3cc(O)ccc3oc12 here?
**A.** inactive

**Q.** For CCCCCCC[C@@H](C/C=C/CCC(=O)NCCc1c[nH]c2ccccc12)OC, which Potency is on record?
**A.** inactive

**Q.** For O=c1cc(-c2ccc(O)cc2)oc2c([C@@H]3OC(CO)[C@H](O)[C@@H](O)[C@H]3O)c(O)cc(O)c12 (stereo not given in full), which Potency is on record?
**A.** inactive

**Q.** With COc1ccc([C@@H]2c3cc(OC)c(OC)cc3C(=O)[C@H](C)C2C)cc1OC (stereo not given in full) as the compound, how does the caspase activation read?
**A.** 1.74% [at 9.19 µM] (inactive)

**Q.** For O=C(OC1Cc2c(O)cc(O)cc2OC1c1cc(O)c(O)c(O)c1)c1cc(O)c(O)c(O)c1 (stereo not given), which Potency is on record?
**A.** inactive

**Q.** With Oc1ccc([C@H]2Oc3ccc(/C=C/c4cc(O)cc(O)c4)cc3C2c2cc(O)cc(O)c2)cc1 (stereo not given in full) as the compound, how does the Potency read?
**A.** inactive

**Q.** With C/C(=C\[C@H](C)C(=O)CCCC1CC(=O)NC(=O)C1)C(O)[C@@H](C)[C@H](O)C/C=C/CC/C=C/C(=O)O (stereo not given in full) as the compound, how does the Potency read?
**A.** inactive

**Q.** Which Potency does the source give for O=C(O)CC1OC(=O)c2c(O)cccc21 (stereo not given) here?
**A.** inactive

**Q.** With C[C@@H]1C(=O)[C@]23CC[C@H]1C[C@]21O[C@H]2C(C)(C)C=CC(=O)[C@]23COC1=O as the compound, how does the Potency read?
**A.** inactive

**Q.** For O=C1c2c(O)cc(O)cc2O[C@@H](c2ccc(O)cc2)[C@@H]1c1c(O)cc(O)c2c(=O)cc(-c3ccc(O)c(O)c3)oc12, which Potency is on record?
**A.** inactive

**Q.** With O=C1C[C@@H](c2ccc(O)c(-c3c(O)cc(O)c4c3O[C@H](c3ccc(O)cc3)CC4=O)c2)Oc2cc(O)cc(O)c21 as the compound, how does the Potency read?
**A.** inactive

**Q.** Which Potency does the source give for CO[C@@H]1[C@H](O)[C@@H](C)O[C@@H](OC[C@@H]2C(C)OC(=O)/C=C/[C@H](C)C(O[C@@H]3O[C@H](C)CC4(OC(=O)O[C@@H]4C)C3O)[C@@H](C)CC(C)C(=O)CC[C@H]3OC23)[C@@H]1OC (stereo not given in full) here?
**A.** inactive

**Q.** For O=C(O)[C@@]12COC3(O)C1CCN1CC[C@H]3[C@@H]1c1c2[nH]c2ccccc12, which Potency is on record?
**A.** inactive

**Q.** Which Potency does the source give for CC1(C)[C@H](Br)CC[C@]23C[C@]4(C)C(=O)CC12C[C@H]34 here?
**A.** inactive

**Q.** With O=Cc1ccc2n1C[C@@]1(OC2)O[C@H](CO)[C@@H](O)[C@@H]1O as the compound, how does the Potency read?
**A.** inactive

**Q.** Which Potency does the source give for C=C(NC(=O)c1csc(-c2nc3c(cc2O)-c2nc(cs2)C(=O)NC(C(C)O)C(=O)N/C(=C(\C)O)c2nc(cs2)C(=O)NC2c4nc(cs4)C(=O)NC(COC(=O)c4c5c6c(cccc6n4O)COC(=O)[C@@H](OC4C[C@](C)(O)[C@H](N(C)C)[C@H](C)O4)C2OC5)c2nc-3cs2)n1)C(N)=O (stereo not given in full) here?
**A.** inactive

**Q.** With C=C[C@@]1(C)CC[C@@H]([C@H](C)C(=O)/C=C/C(C)C)O1 as the compound, how does the Potency read?
**A.** inactive
